Assay in all cases: DAPPL (digital affinity profiling via proximity ligation, sequencing); 10 mM Tris-HCl pH 7.5, 50 mM NaCl, 1 mM DTT, 4% glycerol, room temperature, 30 min; GST-TFs on glutathione beads, 16-mer random dsDNA library, 0.1% formaldehyde crosslink after washing; high values mean tight binding
Common to all, as to conditions: protein: recombinant; tags: N-terminal GST; dsDNA, one strand shown

One assay concerns the target T1, ERF (Homo sapiens, UniProt P50548 1-548).
T1 sequence: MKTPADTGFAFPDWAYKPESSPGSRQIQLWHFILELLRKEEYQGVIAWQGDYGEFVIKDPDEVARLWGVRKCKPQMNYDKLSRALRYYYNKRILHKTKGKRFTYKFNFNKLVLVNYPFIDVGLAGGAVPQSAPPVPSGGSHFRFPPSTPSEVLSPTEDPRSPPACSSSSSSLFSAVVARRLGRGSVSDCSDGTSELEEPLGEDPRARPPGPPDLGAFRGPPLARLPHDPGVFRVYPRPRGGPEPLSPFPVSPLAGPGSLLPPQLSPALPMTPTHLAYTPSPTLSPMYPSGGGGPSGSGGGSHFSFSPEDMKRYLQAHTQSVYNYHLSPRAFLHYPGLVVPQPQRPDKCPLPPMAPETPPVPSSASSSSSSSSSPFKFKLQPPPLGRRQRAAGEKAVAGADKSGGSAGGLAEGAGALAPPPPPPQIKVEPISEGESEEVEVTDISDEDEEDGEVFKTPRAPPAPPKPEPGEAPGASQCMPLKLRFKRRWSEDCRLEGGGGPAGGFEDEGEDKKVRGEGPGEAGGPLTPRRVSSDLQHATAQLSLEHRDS
The method in brief: (§1)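 The binding signal reported is, for every hexamer, its read frequency for a factor over its read frequency for the tag-only sample. Reads came from pools of yeast-expressed, GST-fused human transcription factors on glutathione beads, barcoded with DNA and mixed with that sample, which were incubated with 200 nmole of a random double-stranded 16-mer DNA library in Tris/NaCl/DTT/glycerol buffer at room temperature for 30 min. After washing, the pools were crosslinked with 0.1% formaldehyde, proximity-ligated with BsaI/T4 ligase for 1 h at 37 °C, PCR-amplified and sequenced on an Illumina NextSeq500.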

A further assay deals with T2, ETV3L (Homo sapiens, UniProt Q6ZN32 1-361).
T2 sequence: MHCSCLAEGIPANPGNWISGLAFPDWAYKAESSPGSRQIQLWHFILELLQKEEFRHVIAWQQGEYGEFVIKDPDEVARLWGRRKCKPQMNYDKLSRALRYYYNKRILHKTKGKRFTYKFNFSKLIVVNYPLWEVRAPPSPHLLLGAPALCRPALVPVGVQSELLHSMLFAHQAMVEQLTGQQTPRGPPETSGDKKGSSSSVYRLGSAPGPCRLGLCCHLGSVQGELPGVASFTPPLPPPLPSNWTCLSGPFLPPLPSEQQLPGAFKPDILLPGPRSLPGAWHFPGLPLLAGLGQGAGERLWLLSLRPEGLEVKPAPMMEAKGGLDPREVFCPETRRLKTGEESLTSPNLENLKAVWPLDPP
The method in brief:
as §1

The target in the next assay is T3, ETS2 (Homo sapiens, UniProt P15036 1-469).
T3 sequence: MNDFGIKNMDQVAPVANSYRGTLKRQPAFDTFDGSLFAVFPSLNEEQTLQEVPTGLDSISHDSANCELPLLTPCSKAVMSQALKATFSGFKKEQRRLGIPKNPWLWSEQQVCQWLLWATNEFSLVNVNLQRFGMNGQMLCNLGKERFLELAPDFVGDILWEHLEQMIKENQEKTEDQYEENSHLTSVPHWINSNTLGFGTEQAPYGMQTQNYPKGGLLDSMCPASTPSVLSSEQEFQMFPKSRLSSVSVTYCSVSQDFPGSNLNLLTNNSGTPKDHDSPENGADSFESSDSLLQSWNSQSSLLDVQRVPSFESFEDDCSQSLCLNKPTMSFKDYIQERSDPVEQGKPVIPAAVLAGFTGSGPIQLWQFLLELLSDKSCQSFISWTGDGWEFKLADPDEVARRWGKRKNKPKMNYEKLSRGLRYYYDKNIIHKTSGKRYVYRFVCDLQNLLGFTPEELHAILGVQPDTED
The method in brief:
as §1

The target in another assay is T4, SPDEF (Homo sapiens, UniProt O95238 1-335).
T4 sequence: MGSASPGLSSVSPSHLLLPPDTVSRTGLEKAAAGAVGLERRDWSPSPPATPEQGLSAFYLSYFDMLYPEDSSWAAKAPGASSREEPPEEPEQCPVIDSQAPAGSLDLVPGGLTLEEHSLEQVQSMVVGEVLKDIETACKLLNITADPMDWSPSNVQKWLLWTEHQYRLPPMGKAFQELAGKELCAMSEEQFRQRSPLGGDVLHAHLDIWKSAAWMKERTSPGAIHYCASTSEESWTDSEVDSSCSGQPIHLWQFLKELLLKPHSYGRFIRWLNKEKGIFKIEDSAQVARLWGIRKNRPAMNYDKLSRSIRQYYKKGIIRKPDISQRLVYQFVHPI
In outline:
as §1

The next assay has as its target T5, ETV7 (Homo sapiens, UniProt Q9Y603 1-341).
T5 sequence: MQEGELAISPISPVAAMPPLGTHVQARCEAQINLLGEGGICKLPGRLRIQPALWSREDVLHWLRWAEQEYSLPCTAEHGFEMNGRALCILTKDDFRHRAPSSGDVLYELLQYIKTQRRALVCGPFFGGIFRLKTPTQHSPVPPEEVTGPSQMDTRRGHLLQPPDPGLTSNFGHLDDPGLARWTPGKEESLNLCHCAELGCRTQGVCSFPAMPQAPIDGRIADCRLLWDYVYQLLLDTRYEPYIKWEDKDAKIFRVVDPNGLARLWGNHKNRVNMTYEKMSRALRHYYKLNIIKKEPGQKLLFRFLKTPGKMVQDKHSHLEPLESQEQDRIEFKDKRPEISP
The method in brief: as §1

Another assay deals with T6, ELF5 (Homo sapiens, UniProt Q9UKW6-2 1-255).
T6 sequence: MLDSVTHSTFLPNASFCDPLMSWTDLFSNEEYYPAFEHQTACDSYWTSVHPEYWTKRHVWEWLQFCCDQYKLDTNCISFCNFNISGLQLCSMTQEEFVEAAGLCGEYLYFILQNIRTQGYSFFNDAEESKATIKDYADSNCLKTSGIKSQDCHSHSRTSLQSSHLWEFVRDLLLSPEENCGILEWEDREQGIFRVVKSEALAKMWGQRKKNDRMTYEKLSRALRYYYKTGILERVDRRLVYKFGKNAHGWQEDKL
In outline: as §1

The next assay concerns the target T7, ETV3 (Homo sapiens, UniProt P41162-2 1-143).
T7 sequence: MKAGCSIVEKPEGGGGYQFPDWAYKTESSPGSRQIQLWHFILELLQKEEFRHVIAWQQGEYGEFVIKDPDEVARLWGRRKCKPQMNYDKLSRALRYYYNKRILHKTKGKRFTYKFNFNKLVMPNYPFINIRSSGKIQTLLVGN
The method in brief: as §1

The next assay deals with ETV6 (Homo sapiens, UniProt P41212 1-452). In outline:
as §1

ETV6, sequence (P41212 whole entry): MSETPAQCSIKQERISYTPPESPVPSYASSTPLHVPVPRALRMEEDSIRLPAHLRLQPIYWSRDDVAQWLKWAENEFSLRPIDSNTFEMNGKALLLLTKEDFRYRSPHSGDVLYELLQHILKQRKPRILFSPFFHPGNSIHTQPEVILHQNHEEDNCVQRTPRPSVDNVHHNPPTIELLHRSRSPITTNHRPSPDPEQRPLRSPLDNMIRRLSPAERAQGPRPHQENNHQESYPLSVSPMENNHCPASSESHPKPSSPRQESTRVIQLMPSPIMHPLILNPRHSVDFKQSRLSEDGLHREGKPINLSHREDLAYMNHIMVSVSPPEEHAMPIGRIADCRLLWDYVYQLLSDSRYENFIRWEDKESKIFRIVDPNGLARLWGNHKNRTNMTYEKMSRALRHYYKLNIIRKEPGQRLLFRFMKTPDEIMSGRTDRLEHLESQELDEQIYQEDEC

As for AAGATG, the binding signal was 1.18 fold enrichment (6-mer frequency, TF over GST control) with ERF; 1.12 fold enrichment (6-mer frequency, TF over GST control) with ETV3L; 1.16 fold enrichment (6-mer frequency, TF over GST control) with ETS2; 1.1 fold enrichment (6-mer frequency, TF over GST control) with SPDEF; 1.12 fold enrichment (6-mer frequency, TF over GST control) in the assay with ETV7; 1.14 fold enrichment (6-mer frequency, TF over GST control) with ELF5. For the same sequence, the binding signal with ETV3 was 1.09 fold enrichment (6-mer frequency, TF over GST control); with ETV6 it was 1.2 fold enrichment (6-mer frequency, TF over GST control).
Regarding CTTCTG, the binding signal with ERF is 1.28 fold enrichment (6-mer frequency, TF over GST control); in the assay with ETV3L, 1.47 fold enrichment (6-mer frequency, TF over GST control); in the assay with ETS2, 1.34 fold enrichment (6-mer frequency, TF over GST control); in the assay with SPDEF it was 1.26 fold enrichment (6-mer frequency, TF over GST control); in the assay with ETV7 it was 1.2 fold enrichment (6-mer frequency, TF over GST control); in the assay with ELF5, 1.39 fold enrichment (6-mer frequency, TF over GST control). The binding signal with ETV3 is 1.28 fold enrichment (6-mer frequency, TF over GST control); in the assay with ETV6, 1.38 fold enrichment (6-mer frequency, TF over GST control).
For the sequence ATCGAA, the binding signal is 1.18 fold enrichment (6-mer frequency, TF over GST control) in the assay with ERF; 1.16 fold enrichment (6-mer frequency, TF over GST control) in the assay with ETV3L; 1.2 fold enrichment (6-mer frequency, TF over GST control) in the assay with ETS2; 1.09 fold enrichment (6-mer frequency, TF over GST control) in the assay with SPDEF; 1.25 fold enrichment (6-mer frequency, TF over GST control) in the assay with ETV7; 1.05 fold enrichment (6-mer frequency, TF over GST control) with ELF5. Moreover, the binding signal is 1.03 fold enrichment (6-mer frequency, TF over GST control) with ETV3 and 1.05 fold enrichment (6-mer frequency, TF over GST control) with ETV6.
With CATTTT, the binding signal is 1.22 fold enrichment (6-mer frequency, TF over GST control) with ERF; 1.24 fold enrichment (6-mer frequency, TF over GST control) in the assay with ETV3L; 1.1 fold enrichment (6-mer frequency, TF over GST control) with ETS2; 1.06 fold enrichment (6-mer frequency, TF over GST control) with SPDEF; 1.2 fold enrichment (6-mer frequency, TF over GST control) in the assay with ETV7; 1.22 fold enrichment (6-mer frequency, TF over GST control) in the assay with ELF5. The binding signal with ETV3 is 1.18 fold enrichment (6-mer frequency, TF over GST control); in the assay with ETV6, 1.28 fold enrichment (6-mer frequency, TF over GST control).
TTTGCT: the binding signal was 1.39 fold enrichment (6-mer frequency, TF over GST control) in the assay with ERF; 1.22 fold enrichment (6-mer frequency, TF over GST control) with ETV3L; 1.32 fold enrichment (6-mer frequency, TF over GST control) with ETS2; 1.16 fold enrichment (6-mer frequency, TF over GST control) with SPDEF; 1.38 fold enrichment (6-mer frequency, TF over GST control) in the assay with ETV7; 1.16 fold enrichment (6-mer frequency, TF over GST control) with ELF5. Further, the binding signal in the assay with ETV3 is 1.24 fold enrichment (6-mer frequency, TF over GST control); with ETV6 it was 1.14 fold enrichment (6-mer frequency, TF over GST control).
ACGGAT: the binding signal with ERF is 1.11 fold enrichment (6-mer frequency, TF over GST control); in the assay with ETV3L it was 1.23 fold enrichment (6-mer frequency, TF over GST control); with ETS2, 1.3 fold enrichment (6-mer frequency, TF over GST control); with SPDEF it was 1.94 fold enrichment (6-mer frequency, TF over GST control); with ETV7, 1.13 fold enrichment (6-mer frequency, TF over GST control); with ELF5, 1.34 fold enrichment (6-mer frequency, TF over GST control). The binding signal with ETV3 was 1.3 fold enrichment (6-mer frequency, TF over GST control); with ETV6, 1.22 fold enrichment (6-mer frequency, TF over GST control).
With AACAAA, the binding signal with ERF is 1.2 fold enrichment (6-mer frequency, TF over GST control); with ETV3L, 1.14 fold enrichment (6-mer frequency, TF over GST control); in the assay with ETS2, 1.22 fold enrichment (6-mer frequency, TF over GST control); with SPDEF it was 1.11 fold enrichment (6-mer frequency, TF over GST control); with ETV7, 1.13 fold enrichment (6-mer frequency, TF over GST control); with ELF5 it was 1.16 fold enrichment (6-mer frequency, TF over GST control). In addition, the binding signal with ETV3 was 1.15 fold enrichment (6-mer frequency, TF over GST control); in the assay with ETV6, 1.18 fold enrichment (6-mer frequency, TF over GST control).

(Values after publication PMC7862700, “An all-to-all approach to the identification of sequence-specific readers for epigenetic DNA modifications on cytosine”.)
